Source: the supplement of paper PMC11150407
Hit rate of the full screen: of about 3,000 compounds, about 45 (2%) showed an effect of 50% or more. Only a selection was taken, and strong results are over-represented in it overall.

tested on: MOLM1 and UCSD/AML1 (averaged); test: cell viability relative to DMSO control (POC); higher = less growth inhibition; conditions: 1 µM; 72 h
Method: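 Primary viability screen in the 3q26 EVI1-high AML cell lines MOLM1 and UCSD/AML1, compounds at 1 uM for 72 h. ATP CellTiter-Glo read-out given as percent viable over DMSO control (POC), averaged over duplicates. This mapping covers the TimTec NDL-3000 natural derivative library, whose compounds are identified by TimTec catalogue codes (ST...).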

SMILES	cell viability [%]
O=C(/C=C/c1ccc([N+](=O)[O-])cc1)NCc1ccc2c(c1)OCO2	97
COc1ccc(/C=C/C(=O)Oc2ccc(C(C)C)cc2)c(OC)c1	101
COc1ccc(/C=C/C(=O)c2ccccc2)cc1COc1ccc(NC(C)=O)cc1	40
COc1cc(OC)cc(C(=O)Nc2cc(OC)cc(S(=O)(=O)c3ccc(Cl)cc3)c2)c1	92.8
COC(=O)c1cc(O)cc(O)c1	104
Cc1ccc(NC(=O)CN2C(=O)S/C(=C/c3cc4c(cc3Cl)OCO4)C2=O)cc1	92
CC(C)c1ccc(/C=C/C(=O)N2CCC3(O)CCCCC3C2c2ccc(F)cc2)cc1 (stereo not drawn)	77.9
O=C(/C=C/c1cccc(Cl)c1)c1ccc(OC(=O)c2cccc([N+](=O)[O-])c2)cc1	102
Cc1ccc(-n2c(SCC(=O)Nc3ccccc3C(F)(F)F)nc3c(=O)[nH]cnc32)cc1	108
COc1ccc(C(=O)/C=C2\C(=O)Nc3ccccc32)cc1OC	52.3
O=C(/C=C/c1ccccc1)c1cc(O)ccc1O	93.7
COc1ccc(C(NS(=O)(=O)c2ccc(C)cc2)c2nccc3cc(OC)c(OC)cc23)cc1OC (stereo not drawn)	98.4
COc1ccc(/C=C/C(=O)O)cc1COc1ccccc1	101
CCOc1ccc(/C=C2/Oc3ccc(C(=O)OC)cc3C2=O)cc1OCC	96.6
CCOC(=O)c1c(CC(C#N)(c2ccccc2)c2ccccc2)n(C)c2cc(Br)c(OC)cc12	17.7
Cn1c(=O)c2ccccc2n(CC(=O)N2CCc3ccccc3C2)c1=O	107
COc1cc(C2C(C#N)=C(N)Oc3cc(N)ccc32)cc(OC)c1OC (stereo not drawn)	13.5
Cc1ccc(C)c(NC(=O)CN2CCN(Cc3cc(=O)oc4cc(C)ccc34)CC2)c1	98.3
CCOC(=O)c1ccc2[nH]c(-c3ccccc3)cc(=O)c2c1	7.45
O=c1[nH]c(=O)n(C2C[C@H](O)[C@@H](CO)O2)cc1I (stereo partly drawn)	89.8
CCOC(=O)c1ccc2[nH]c(=O)c(C)c(O)c2c1	108
CN1CCN(Cc2c(O)ccc3cc(-c4nc5ccccc5s4)c(=O)oc23)CC1	101

SMILES	cell viability [%]
O=c1c(O)c(-c2ccc(F)cc2)oc2cc(Cl)ccc12	100
COc1ccc2c(=O)c(O)c(-c3ccccc3)oc2c1	62.7
Cc1ccc(C)c(-c2nc(CSc3nc4c(=O)[nH]cnc4n3C)c(C)o2)c1	103
Cc1ccc2c(C)cc(=O)[nH]c2c1C	109
Cc1ccc2oc(-c3ccccc3C)cc(=O)c2c1	21.6
COc1cc(C(=O)NCc2ccc3c(c2)OCO3)c(Br)c(OC)c1OC	105
O=C1CC(n2nnnc2-c2ccccc2Cl)C2COC1O2 (stereo not drawn)	64.4
COC(=O)C1=C(C)NC2=C(C(=O)CCC2)C1c1cc(OC)c(OC)c(OC)c1 (stereo not drawn)	94.9
CCOC(=O)N1CCc2[nH]c3ccc(C)cc3c2C1	42.4
O=C1C[C@H](n2nc(-c3ccccc3Br)oc2=S)[C@H]2CO[C@@H]1O2	55.5
CCOC(=O)CCc1n[nH]c(=O)[nH]c1=O	88.1
COc1cc(C(=O)N2CCOCC2)cc(OC)c1OC	98.2
O=C(/C=C/c1ccc(Cl)cc1Cl)c1cccc2ccccc12	95.1
O=C(/C=C/c1ccc([N+](=O)[O-])cc1)c1cccc2ccccc12	32.8
CCOC(=O)c1c(C)n(-c2ccccc2)c2cc(Br)c(OC)cc12	110
COc1cc(C(=O)NC2Cc3ccccc3NC2=O)cc(OC)c1OC (stereo not drawn)	109
Cc1ccc(-n2c(SCc3ccccc3F)nc3c(=O)[nH]cnc32)cc1	95.2
COc1ccccc1CNC(=O)c1cc(OC)c(OC)c(OC)c1	100
O=C(CCNc1cccc(Cl)c1)c1cc2ccccc2oc1=O	115
O=C(/C=C/c1ccc(Cl)cc1Cl)c1ccc(Br)cc1	108
COc1ccc(Nc2nc(N)c(C(=O)c3ccc(OC)c(OC)c3)s2)cc1	15.4
O=C(Cn1c(=O)cc(C(=O)N2CCCCC2)c2ccccc21)Nc1ccc(F)cc1	89.9

SMILES	cell viability [%]
COc1cc(C(=O)Nc2ccccc2C(=O)Nc2ccccc2)cc(OC)c1OC	36
CCC1C/C(=C\c2ccc(OC)cc2)C(=O)/C(=C/c2ccc(OC)cc2)C1 (stereo not drawn)	12.8
COC(=O)C1=C(C)NC2=C(C(=O)CC(c3ccc(OC)c(OC)c3)C2)C1c1cc(OC)c(OC)c(OC)c1 (stereo not drawn)	101
O=C(/C=C/c1cccc(NC(=O)c2ccc(Br)cc2)c1)c1cccc(NC(=O)c2ccc(Br)cc2)c1	1.83
Cc1[nH]c2ccc(Br)cc2c1CCNC(=O)c1cccs1	100
O=c1ccoc2ccccc12	93.1
Cc1ccc2oc(C(Cl)(Cl)Cl)cc(=O)c2c1	26.6
COc1ccc2c(=O)cc(C(Cl)(Cl)Cl)oc2c1	5.13
COc1ccc(NC(=O)CSc2nc3c(=O)[nH]cnc3n2-c2ccc(C)cc2)cc1OC	92.8
COc1ccc(NC(=O)CSc2nc3c(=O)[nH]cnc3n2-c2ccc(C)cc2)c(OC)c1	102
O=C(O)CNC(=O)c1ccc(Cl)cc1	108
CCCCCC1CCC(=O)N1CCN=Cc1c(O)c(O)c(C(C)C)c2cc(C)c(-c3c(C)cc4c(C(C)C)c(O)c(O)c(C=NCCN5C(=O)CCC5CCCCC)c4c3O)c(O)c12 (stereo not drawn)	86.9
O=C(c1ccccc1)N1CCN(CC(O)Cn2c3ccccc3c3ccccc32)CC1 (stereo not drawn)	99.4
CCc1ccc(C2C(C#N)=C(N)Oc3cc(O)ccc32)cc1 (stereo not drawn)	110
O=C(N/N=C/c1cc(N=Nc2cccc(C(F)(F)F)c2)ccc1O)c1ccc2c(c1)OCO2	21.3
CCOC(=O)C1=C(C)N(C)C(=O)NC1c1cc(Br)c(O)c(OC)c1 (stereo not drawn)	116
O=c1cc(-c2ccc(Br)cc2)oc2ccc(Cl)cc12	96
CCOC(=O)CSc1nc2c(c(=O)[nH]c(=O)n2C)n1Cc1cccc(C)c1	100
CCOc1cc2c(cc1OCC)C(c1cccc(F)c1F)NCC2 (stereo not drawn)	86.1
COc1ccc(C2c3[nH]c4ccccc4c3CCN2C(=O)/C=C/c2cc(OC)c(OC)c(OC)c2)cc1 (stereo not drawn)	32.6
Cc1cc2c(C(C)C)c(O)c(O)c(/C=N/N3CCN(C)CC3)c2c(O)c1-c1c(C)cc2c(C(C)C)c(O)c(O)c(/C=N/N3CCN(C)CC3)c2c1O	4.5
Cc1ccc(NC(=O)CSc2nc3c(=O)[nH]cnc3n2CC2CCCO2)c(Cl)c1 (stereo not drawn)	98.7

SMILES	cell viability [%]
COc1ccc2c(c1)c(CC(=O)NCCSc1ccccc1)c(C)n2C(=O)c1ccc(Cl)cc1	98.5
Cc1ccc(/C=C2\Oc3cc(O)ccc3C2=O)cc1	98.7
Cc1ccc2occ(C)c(=O)c2c1	98.5
Cc1cccc(NC(=O)CSc2nc3c(=O)[nH]cnc3n2C)c1C	95.1
COc1ccc(C(=O)Nc2ccc3ncn(C)c3c2)cc1OC	101
Cc1ccc2c(O)c([N+](=O)[O-])c(=O)oc2c1	103
N#CC1=C(N)Oc2cc(O)ccc2C1c1cccc([N+](=O)[O-])c1 (stereo not drawn)	101
COc1cc(C(=O)Nc2ccccc2C(=O)NCc2ccccc2)cc(OC)c1OC	85.2
Cc1cc(=O)[nH]c(SCC(=O)Nc2cccc(C)c2C)n1	114
COc1cc(C(=O)Nc2ccc3ncn(C)c3c2)cc(OC)c1OC	93.9
COc1ccc(C2c3[nH]c4ccccc4c3CCN2C(=O)/C=C/c2ccc(OC)c(OC)c2)cc1 (stereo not drawn)	81.9
COc1ccc2[nH]cc(CCNC(=O)c3nn(-c4ccccc4)nc3C)c2c1	107
COc1ccc2oc(C(Cl)(Cl)Cl)cc(=O)c2c1	3.78
COc1ccc(-c2cc(=O)c3ccccc3o2)c(OC)c1	113
COc1cc(OC)c(C(=O)/C=C/c2ccc(O)cc2)c(OC)c1	100
COc1ccc(C(=O)N2CCN(Cc3cc(=O)oc4cc(C)ccc34)CC2)c(OC)c1	93
COCCOC(=O)c1c(C)n(CCOC23CC4CC(CC(C4)C2)C3)c2c1cc(O)c1ccccc12	81.2
N#CC1=C(N)Oc2cc(O)ccc2C1c1ccccc1 (stereo not drawn)	104
CCOc1ccc(-c2nc(CSc3nc4c(=O)[nH]cnc4n3C)c(C)o2)cc1OC	118
Cc1cc2oc(=O)cc(O)c2cc1C	95.7
O=C(Cn1c(=O)cc(C(=O)N2CCc3ccccc3C2)c2ccccc21)Nc1ccc(Cl)cc1	105
COc1ccc(-c2cc(=O)c3cc(O)ccc3o2)cc1	71.1

SMILES	cell viability [%]
COc1cc(C(=O)N2CCCc3cccc(OCCNC(C)=O)c32)cc(OC)c1OC	98.7
COc1ccc(OCc2cc(C=O)ccc2OC)cc1	107
Cc1ccc2c(CN3CCN(Cc4ccc(Br)cc4F)CC3)cc(=O)oc2c1	100
COc1ccc2c(c1)c(CC(=O)NCc1ccccn1)c(C)n2C(=O)c1ccc(Cl)cc1	84.5
COc1ccc(-c2nnc(SCc3nc4ccccc4[nH]3)o2)cc1OC	95.3
O=C(/C=C/c1cccc([N+](=O)[O-])c1)c1ccc2c(c1)OCO2	98.1
O=C(CCNc1n[nH]c(=O)[nH]c1=O)N/N=C/c1cccnc1	93
CC1(C)C2CCC1(CS(=O)(=O)Nc1ccncc1)C(=O)C2 (stereo not drawn)	106
Cc1cc2c(C(C)C)c(O)c(O)c(C=NCCN3CCN(C)CC3)c2c(O)c1-c1c(C)cc2c(C(C)C)c(O)c(O)c(C=NCCN3CCN(C)CC3)c2c1O	98.8
CCOc1ccccc1C(=O)NCCc1c(C)[nH]c2ccccc12	105
COc1ccc(C(=O)N2CCCc3cccc(OC)c32)cc1OC	90.1
CC1CCc2nc(S[C@H]3CC(=O)[C@@H]4OC[C@H]3O4)nc(C(F)(F)F)c2C1 (stereo partly drawn)	39.9
COc1ccc(/C=C(\C#N)C(=O)OC(C)C)c(OC)c1OC	106
N#CC1=C(N)Oc2cc(O)ccc2C1c1ccccc1F (stereo not drawn)	13.8
COc1cc(C(=O)NC(C(=O)O)C(C)C)cc(OC)c1OC (stereo not drawn)	103
CCOC(=O)[C@H]1CCC(=O)N1	17.6
Cc1ccc2occc(=O)c2c1	100
CCN(CC)c1ccc2cc(-c3ccc(OC)cc3)c(=O)oc2c1	88.7
COc1cc(C(=O)Nc2ccc(C(=O)NCc3ccccc3)cc2)cc(OC)c1OC	87
CCN(CC)c1ccc2cc(-c3ccccc3)c(=O)oc2c1	96.9
